Experimental data taken from the supplement of paper PMC12340641.
Counter-ions that a name gives are not always drawn.

Each molecule was assayed against IKZF1 (dCK*-IKZF1 fusion in HEK293FT) (UniProt Q13422) (assay: inhibition of IKZF1 HTRF signal (DMSO = 0%, pomalidomide 10 uM = 100%); higher = lower IKZF1 protein level). Details: compound concentration: 5 uM, overnight (~20 h).
Outline: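 For percent inhibition of IKZF1 signal, each plate was normalised to vehicle and to a reference degrader. Cells were HEK293FT stably expressing an IKZF1 fusion, plated at 2000/well in 384-well format and treated overnight at 37 °C with 5 μM compound, one well each. Lysates were probed overnight with a commercial HTRF total-IKZF1 antibody kit, with the 665/620 nm ratio background-subtracted and vehicle and degrader fixed at 0% and 100%.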

Chain of IKZF1 (dCK*-IKZF1 fusion in HEK293FT) (Q13422 whole entry, looked up, the tested form may be a part): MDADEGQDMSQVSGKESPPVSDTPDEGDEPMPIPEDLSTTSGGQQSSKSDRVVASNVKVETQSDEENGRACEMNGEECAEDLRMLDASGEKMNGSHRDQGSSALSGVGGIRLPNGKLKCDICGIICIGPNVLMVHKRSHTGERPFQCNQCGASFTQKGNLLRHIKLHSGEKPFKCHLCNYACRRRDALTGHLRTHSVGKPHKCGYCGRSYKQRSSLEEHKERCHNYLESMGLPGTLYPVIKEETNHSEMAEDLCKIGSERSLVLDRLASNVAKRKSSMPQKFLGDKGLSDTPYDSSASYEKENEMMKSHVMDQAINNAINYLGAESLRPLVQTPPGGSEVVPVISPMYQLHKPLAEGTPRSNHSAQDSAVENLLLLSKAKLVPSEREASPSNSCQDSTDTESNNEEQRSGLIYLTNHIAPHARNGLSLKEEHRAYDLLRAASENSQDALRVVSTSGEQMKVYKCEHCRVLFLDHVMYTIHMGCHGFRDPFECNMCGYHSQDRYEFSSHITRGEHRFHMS

Row | Compound | inhibition of IKZF1 HTRF signal
1 | CSc1ccc2c(c1)N(CCC1CCCCN1C)c1ccccc1S2 (stereo not drawn) [Thioridazine HCl] | -1.96%
2 | c1cncc(CN2CCC(n3ncc4c(N5CCOCC5)nc(-c5ccc6[nH]ccc6c5)nc43)CC2)c1 | 30.4%
3 | CCN(CC)CCNc1ccc(CO)c2sc3ccccc3c(=O)c12 [Hycanthone] | -30.4%
4 | C[C@H](NCc1ccc(OCc2ccccc2F)cc1)C(N)=O [priralfinamide] | -24%
5 | CCC1(O)CC2CN(CCc3c([nH]c4ccccc34)[C@@](C(=O)OC)(c3cc4c(cc3OC)N(C=O)C3[C@]45CCN4CC=C[C@@](CC)([C@@H](OC(C)=O)[C@]3(O)C(=O)OC)[C@H]45)C2)C1 (stereo partly drawn) [Vincristine sulfate] | -23.3%
6 | C=C1CCC2[C@](C)(CO)[C@H](O)CC[C@@]2(C)[C@@H]1C/C=C1/C(=O)OC[C@H]1O (stereo partly drawn) [Andrographolide] | 0.47%
7 | CC(C)/N=c1/cc2n(-c3ccc(Cl)cc3)c3ccccc3nc-2cc1Nc1ccc(Cl)cc1 [Clofazimine] | 6.09%
8 | NC(=O)N/N=C/c1ccc(Oc2ccc(F)cc2)cc1 | -35%
9 | CCCCCNC(=N)N/N=C/c1c[nH]c2ccc(OC)cc12 | -1.99%
10 | CCN(CC)CCOc1ccccc1C(=O)CCc1ccccc1 [etafenone] | 11%
11 | Oc1cc(O)cc(/C=C/c2ccc(O)c(O)c2)c1 [piceatannol] | 6.73%
12 | CCOc1ccc2nc3cc(N)ccc3c(N)c2c1 | -16.3%
13 | Nc1ccc(/N=N/c2ccccc2)c(N)n1 | -28.9%
14 | CCOC(=O)Nc1ccc2c(c1)N(C(=O)CCN1CCOCC1)c1ccccc1S2 [moracizine] | -24.3%
15 | O=C1c2ccccc2-c2n[nH]c3cccc1c23 [pyrazolanthrone] | -38.5%
16 | CO[C@H]1C[C@@H]2CC[C@@H](C)[C@@](O)(O2)C(=O)C(=O)N2CCCC[C@H]2C(=O)O[C@H]([C@H](C)C[C@@H]2CC[C@@H](O)[C@H](OC)C2)CC(=O)[C@H](C)/C=C(\C)[C@@H](O)[C@@H](OC)C(=O)[C@H](C)C[C@H](C)/C=C/C=C/C=C/1C [Rapamycin] | -24.4%
17 | O=C(Nc1cccc(C(F)(F)F)c1)Nc1ccc(Br)cc1-c1nnn[nH]1 | -23.4%
18 | CC[C@]1(O)C[C@H]2CN(CCc3c([nH]c4ccccc34)[C@@](C(=O)OC)(c3cc4c(cc3OC)N(C=O)[C@H]3[C@@](O)(C(=O)OC)[C@H](OC(C)=O)[C@]5(CC)C=CCN6CC[C@]43[C@@H]65)C2)C1 [Vincristine Sulfate] | 33.3%
19 | OCCCNc1cc(-c2ccnc(Nc3cccc(Cl)c3)n2)ccn1 | 14.5%

Row | Compound | inhibition of IKZF1 HTRF signal
20 | Clc1ccc(COC(Cn2ccnc2)c2ccc(Cl)cc2Cl)cc1 (stereo not drawn) | -29.1%
21 | CC(C)(C)c1ccc(-c2nc3ccccc3[nH]2)cc1 | -0.19%
22 | C(=C\c1ccccc1)/CN1CCN(C(c2ccccc2)c2ccccc2)CC1 | -25.9%
23 | Clc1ccc(C(Cn2ccnc2)OCc2csc3c(Cl)cccc23)c(Cl)c1 (stereo not drawn) [Sertaconazole nitrate] | 20%
24 | CCCCC1OC(=O)c2ccccc21 (stereo not drawn) [Butylphthalide] | -30.6%
25 | COC1CCN(c2cccc(-c3cc(NC(C)=O)nc(-n4nc(C)cc4C)n3)n2)CC1 | -25.1%
26 | O=C1[C@H]2CCCC[C@H]2C(=O)N1CCCCN1CCN(c2nsc3ccccc23)CC1 [Perospirone] | 16.4%
27 | S=C=Nc1ccc(N=C=S)cc1 | 20.8%
28 | CC[C@H](CO)Nc1nc(Nc2cccc(-c3ccccn3)c2)c2ncn(C(C)C)c2n1 | -29.5%
29 | OCCN1CCN(CCCN2c3ccccc3Sc3ccc(C(F)(F)F)cc32)CC1 [Fluphenazine  HCl] | -52.5%
30 | Oc1c(Br)cc(Br)c2cccnc12 | 1.09%
31 | CCc1nc(N)nc(N)c1-c1ccc(Cl)cc1 | 18%
32 | C[C@@H]1CC(=O)c2c(ccc3c2C(=O)c2cccc(O)c2C3=O)C1 [ochromycinone] | 14.5%
33 | COc1cc(NS(=O)(=O)c2ccc(N)cc2)nc(OC)n1 | -24.5%
34 | CC(=O)N(OCc1ccccc1)[C@@H]1c2cc(C#N)ccc2OC(C)(C)[C@H]1O | -1.85%
35 | CCc1c2c(nc3ccc(OC(=O)N4CCC(N5CCCCC5)CC4)cc13)-c1cc3c(c(=O)n1C2)COC(=O)[C@]3(O)CC [Irinotecan HCl] | -17.6%
36 | CC1(C)Oc2ccc(C#N)cc2[C@@H](N2CCCC2=O)[C@@H]1O.CC1(C)Oc2ccc(C#N)cc2[C@H](N2CCCC2=O)[C@H]1O [levcromakalim] | -32.9%
37 | Cc1ccc(-c2ccc(C)cn2)nc1 [abametapir] | -30.6%
38 | CCCNC(=O)NS(=O)(=O)c1ccc(Cl)cc1 | -35.8%
